Source: PubChem BioAssay (several laboratories)
14-3-3 Bad inh: inhibitors of 14-3-3 zeta/Bad binding, primary screen, biochemical, TR-FRET, bovine 14-3-3 zeta. 14-3-3 protein zeta/delta (Bos taurus), P63103. TR-FRET 14-3-3zeta/Dy647-pBad peptide displacement, 1 h. inhibition, % at 21.7 µM. actives 0.71% (n = 220,000);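 active means inhibition above about 70%, limit read from the data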;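 further: 0% = full 14-3-3 plus peptide FRET controls and 100% = background without 14-3-3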
Efa HMGR inh: inhibitors of E. faecalis class II HMGR, primary screen, biochemical, Enterococcus faecalis. HMG-CoA reductase (Enterococcus faecalis, mvaE). inhibition, % at 10 µM. actives 0.41% (n = 190,000). purified E. faecalis HMGR, NADPH absorbance 340 nm kinetic. AID 1066, 2008;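 active means inhibition above a set limit, the median over all tested compounds plus 3 SD, cut at about 9.5% in these data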;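 further: enzyme runs in reverse so mevalonate oxidation gives rising NADPH absorbance; 0% = complete reaction with DMSO and 100% = background rate lacking mevalonate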
L929 necroptosis: inhibitors of zVAD-triggered necroptosis, primary screen, L929 cells. actives 0.38% (n = 220,000). L929 zVAD necroptosis rescue, ATP luminescence, 24 h; with zVAD 60 µM. AID 1377, 2008. viability rescue, % at 10 µM;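 active means activation, scaled between plate controls, above about 75%, limit read from the data; inactive means activation under that limit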;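 further: 0% = zVAD with DMSO and 100% = DMSO alone without zVAD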
Calpain2 inh: inhibitors of pig calpain II, primary screen, biochemical, fluorogenic peptide substrate, 1536-well; actives 0.37% (n = 220,000); AID 1236, 2008; purified calpain II, 30 min; inhibition, % at 16 µM;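 active means inhibition above about 50%, limit read from the data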
TNF necrop inh: inhibitors of TNF-alpha triggered necroptosis, primary screen, cell-based, Jurkat FADD-/-, single concentration | Jurkat FADD-/- TNF necroptosis rescue, ATP luminescence, 24 h; 0 = TNF only, 100 = no-TNF cells | actives 0.068% (n = 220,000) | activation (protection from cell death), % at 10 µM | AID 463075, 2010;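 active means activation, meaning protection from cell death, of at least 50% relative to plate controls; inactive means activation below 50%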;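 further: necroptosis triggered by 40 ng/mL TNF-alpha added together with compound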
ROMK mod: ROMK potassium channel modulators, primary screen, cell-based, thallium flux, MLSMR library. Tet-inducible ROMK, thallium flux fluorescence; actives lie on both sides. actives 2% (n = 130,000). ATP-sensitive inward rectifier potassium channel 1 (Homo sapiens), P48048. AID 1918, 2009. B-score at 10 µM;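 active means signal ratio slope over the read window, or its plate-corrected B-score, at least 3 SD from the plate mean, either direction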;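 further: B-score of the F/F0 ratio slope over 7 to 12 s after thallium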
Target sequence (P48048 whole entry, looked up): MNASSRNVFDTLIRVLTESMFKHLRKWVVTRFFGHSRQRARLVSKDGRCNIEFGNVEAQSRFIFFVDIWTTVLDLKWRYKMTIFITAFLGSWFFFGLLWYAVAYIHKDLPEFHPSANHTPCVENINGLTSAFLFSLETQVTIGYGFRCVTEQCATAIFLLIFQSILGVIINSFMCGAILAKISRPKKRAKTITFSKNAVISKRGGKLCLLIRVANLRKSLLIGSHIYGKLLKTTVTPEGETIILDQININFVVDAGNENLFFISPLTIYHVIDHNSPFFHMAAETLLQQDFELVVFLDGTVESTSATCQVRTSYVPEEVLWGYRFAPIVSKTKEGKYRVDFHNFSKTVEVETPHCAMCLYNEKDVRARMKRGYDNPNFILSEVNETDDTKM
* hit, by the source's call; i = inactive; x = not tested or not shown; [ ] = another dose, or the depositor's remark. Most compounds without a hit are left out; they make up all but 3% or so of the library.

SMILES	14-3-3 Bad inh	Efa HMGR inh	L929 necroptosis	Calpain2 inh	TNF necrop inh	ROMK mod
O=C(NCC1CCCO1)c1onc(CSc2ccccc2)c1C(=O)O (centres undefined)	72*	-2	0	-48	-1	x
COc1ccc(OC)c2c(C)cc(N3CCN(C(=O)c4ccc(Cl)cc4)CC3)nc12	7	4	-1	-160	-1	0.59
COc1ccc(N2CC(O)=C(c3nc4ccccc4s3)C2=N)cc1	-5	-5	0	-14	-4	x
Cc1cc(C)c(S(=O)(=O)/N=C2/C=C(Sc3ncn[nH]3)C(=O)c3ccccc32)cc1C	76*[fluorescence artefact?]	6	1	-23	-9	-4.9*
CC1(C)Cc2nc3sc4c(SCC(=O)NCc5ccco5)ncnc4c3cc2CO1	-16	-6	1	10	-8	x
Brc1ccc(CN2CCN(c3ccccn3)CC2)s1	85*	-2	1	-7	0	-1.5
COc1ccc(-c2cn(-c3ccc(C)cc3C)c(=O)[nH]2)cc1OC	3	-2	-2	39	-1	-0.022
CCS(=O)(=O)N1CCC(C(=O)N2CCN(Cc3ccccc3)CC2)CC1	-8	5	0	7	0	-0.33
O=C(Nc1ccc(N2CCOCC2)c(Cl)c1)c1ccc(F)cc1	-3	7	0	-6	-3	x
O=C(NCc1ccccc1Cl)c1cc([N+](=O)[O-])ccc1Cl	-2	19*	1	-14	2	-0.2
CC(C)c1ccc(C(=O)NC(=S)NCc2cccnc2)cc1	2	-5	4	53*	0	x
CC(C)c1onc(C(=O)Nc2cccc(Cl)c2)c1[N+](=O)[O-]	-4	6	1	84*	0	0.14
CC(=O)N(O)CCCCCNC(=O)CCC(=O)N(O)CCCCCNC(=O)CCC(=O)N(O)CCCCCN	71*[fluorescence artefact?]	-4	4	12	1	x
COc1ccc(OC)c(C2=Nn3c(nnc3-c3ccco3)SC2)c1	-3	-4	0	5	0	-0.47
COc1ccc(Br)cc1CN1CCCC(C(=O)N2CCCCCC2)C1 (centres undefined)	21	-3	-1	12	0	1.6
O=C(COc1ncnc2ccccc12)Nc1cc([N+](=O)[O-])ccc1F	-2	x	1	2	8	x
CCN(C(=S)NC(=O)c1ccccc1Br)C1CCCCC1	-13	2	0	1	1	6.9*
COc1ccc(/C(N)=N/OC(=O)Cc2ccccc2[N+](=O)[O-])cc1	-3	4	x	57*	2	0.4
O=C(Oc1ccc2c(c1)OCO2)C12CC3CC(CC(C3)C1)C2	3	-4	0	66*	1	x
CCOC(=O)c1ccccc1NC(=O)N[C@@H](C)C(=O)OC	-8	-7	1	-13	2	2.3*
CCCn1nnnc1NC(=O)c1cc(Cl)ccc1Cl	-12	-2	0	0	1	x
Cc1ccc(CSc2nnc(SCC(=O)N/N=C/c3c[nH]c4ccccc34)s2)cc1	95*	-3	0	-3	-2	0.21
O=C(Nc1ccc(F)cc1)C1CC(=O)n2cnnc2N1 (centres undefined)	-12	9.7*	0	3	0	-0.18
COc1ccc(C(CC(=O)N2CCN(c3ccccc3)CC2)c2c(OC)cc(OC)c3ccc(=O)oc23)cc1 (centres undefined)	-5	x	0	-74	-1	x
COc1cc2c(cc1N/C=C(\C#N)c1nc(-c3ccccc3)cs1)oc1ccccc12	86*	0	-2	-76	-13	-0.65
SMILES	14-3-3 Bad inh	Efa HMGR inh	L929 necroptosis	Calpain2 inh	TNF necrop inh	ROMK mod
O=C1CCc2ccccc2N1	-7	x	0	-1	1	x
O=C1c2cccc3cccc(c23)C(=O)N1OS(=O)(=O)c1ccc(Br)cc1	-1	-6	0	-141	3	x
Cn1c(-c2nnn(-c3ccc(F)cc3)n2)cc2ccccc21	-8	-6	0	7	0	x
C#CCOCCOCCOCCNc1nc(N2CCN(C(=O)Cn3cc(CC(C)O)nn3)CC2)nc(N2CCN(C(=O)[C@H](CCCCN)n3cc(CCC(=O)O)nn3)CC2)n1 (some centres undefined)	72*	-9	3	6	0	0.07
CC(=O)N1CC2(C)CN(C(C)=O)CC(C)(C1)C2	-7	22*	2	3	-1	-0.14
O=C(/C=C/c1cccs1)c1ccc(NC(=O)c2ccccc2F)cc1	4	18*	2	6	0	x
O=C(NCc1cccs1)C(=O)NCC1OCCCN1S(=O)(=O)c1ccccc1 (centres undefined)	-20	3	1	28	1	1.5
Oc1ccc(Br)cc1C=Nc1ccc(Cl)cc1	6	-1	0	94*	-12	0.41
CCOC(=O)c1c(COc2ccccc2)oc2ccc(O)cc12	1	0	1	-7	-7	x
Cc1nnc(NC(=O)NC(C)N2C(=O)C3C4C=CC(C4)C3C2=O)s1 (centres undefined)	-2	2	0	-21	-4	x
Cc1[nH]n(-c2ccc(F)cc2)c(=O)c1/C=N/c1sc2c(c1C#N)CCCC2	81*	0	1	13	-1	-0.96
COc1ccc(-c2csc(C)n2)cc1	1	9.8*	0	-11	1	x
Cc1ccc(CNCCC2=CCCCC2)cc1	-5	-3	0	-33	-1	-2.5
CN(Cc1cnn(-c2ccc(F)cc2)c1)Cc1nc(Cc2ccccc2)no1	10	-1	1	24	2	-2.3
CCOC(=O)c1[nH]c2c(c1C)C(=O)CC(c1ccc(OC)c(OC)c1)C2 (centres undefined)	-2	-2	1	-5	1	-0.41
C/C(CC(=O)NCc1ccc(F)cc1)=N\NC(N)=S	-2	-5	0	40	-1	0.2
O=c1oc2cc(O)c(Cl)cc2c2ccccc12	-24	-4	1	2	2	-0.96
Cn1c(=S)[nH]c2scc(-c3cccs3)c2c1=O	-7	-7	-1	18	-1	4*
CCC(C)[C@H](N)c1cn([C@@H](Cc2cc3ccccc3[nH]2)C(=O)N2CCNCC2)nn1 (some centres undefined)	0	-1	1	8	2	x
